VACV Venus inh: vaccinia inhibition (Venus reporter) | Vaccinia virus Venus reporter expression, fluorescence | Potency, µM (top dose mostly 36.5 µM), actives largely listed as inhibitors | 330,000 tested, 0.46% active | AID 720580; calls by dose curve; tested in A549 cells; also: nearly all actives have a fitted effect of over 30% in size
HCMV antiviral: human cytomegalovirus inhibition; HFF cells, HCMV-luciferase reporter, 72 h; active compounds read low; activity change, negative = inhibition, % at 57.5 µM; 410,000 tested, 4.5% active; AID 1259415; in the data active = activity change below about -60%; inconclusive = no clear call, values can overlap the other calls; inactive = above about -39%
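Human foreskin fibroblasts infected with luciferase-reporter HCMV at MOI 1 PFU/cell, compounds at two doses. Luciferase measured 72 h post infection; normalized to buffer-only basal and Salinomycin (10uM) controls.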
FMDV antiviral: foot and mouth disease virus antiviral activity; FMDV antiviral cell-based qHTS; Potency, µM (series often up to 57.9 µM), hits mostly inhibitors; 410,000 tested, 1.2% active; calls by dose curve; tested in HEK293T cells; also: read-out not given here; nearly all actives have a fitted effect of over 45% in size
LASV entry inh: Lassa virus entry inhibition. Lassa virus pseudotype entry inhibition, cell reporter. Potency, µM (highest dose often 37.9 µM), actives largely listed as inhibitors. 300,000 tested, 1.2% active. AID 540256; calls by dose curve; tested in HEK293 cells; also: nearly all actives have a fitted effect of over 50% in size
MARV entry inh: blocks Marburg virus binding to or entry into cells | Marburg virus pseudotyped entry inhibition, cell reporter | Potency, µM (top dose mostly 37.8 µM), usual class: inhibitors | 300,000 tested, 1.8% active | AID 540276; calls by dose curve; tested in HEK293 cells
Vaccinia mCherry: vaccinia inhibition (mCherry reporter); Vaccinia virus mCherry reporter infection, fluorescence; Potency, µM (top dose mostly 36.5 µM), hits mostly inhibitors; 310,000 tested, 0.63% active; AID 720579; calls by dose curve; tested in A549 cells; also: nearly all actives have a fitted effect of over 35% in size
Of the large screens only hits and unclear results are named; the others gave an inactive call. In the library only some 6.5% were active in any assay of this set; here they are far more common.

CCCCCCCn1c2c(c(=N)c3c1CCC3)CCCC2	VACV Venus inh inconclusive, HCMV antiviral -95, FMDV antiviral 3.2µM, LASV entry inh inconclusive, MARV entry inh inconclusive, Vaccinia mCherry inconclusive
Cc1ccc2occ(/C=N/NC(=O)[C@@H](N)Cc3ccccc3)c(=O)c2c1	HCMV antiviral -84.0
O=[N+]([O-])c1ccc(N2CCN(Cc3ccncc3)CC2)cc1	HCMV antiviral -89.5 (no result: VACV Venus inh, LASV entry inh, MARV entry inh, Vaccinia mCherry)
CC(=O)NC(c1ccc(Cl)cc1Cl)c1ccc2cccnc2c1O (configuration not stated)	HCMV antiviral -98 (no result: VACV Venus inh, LASV entry inh, MARV entry inh, Vaccinia mCherry)
CCn1c(-c2nonc2N)nc2cnc(Oc3cccc(NC(=O)c4ccc(OCCN5CCOCC5)cc4)c3)cc21	LASV entry inh 20µM (no result: VACV Venus inh, HCMV antiviral, FMDV antiviral, MARV entry inh, Vaccinia mCherry)
O=C(CSc1nc2c(c(=O)[nH]1)CCCC2)Nc1ccc(Br)cc1	none
COc1cccc(CNCCc2c[nH]c3ccccc23)c1OCc1ccc(F)cc1	VACV Venus inh inconclusive, FMDV antiviral inconclusive, LASV entry inh inconclusive, MARV entry inh inconclusive, Vaccinia mCherry inconclusive
O=S(=O)(c1ccccc1)N1CCN(c2cc(-c3ccccc3)nc3ncnn23)CC1	HCMV antiviral -90.9, FMDV antiviral inconclusive, LASV entry inh 14.6µM, MARV entry inh inconclusive (no result: VACV Venus inh, Vaccinia mCherry)
C[n+]1ccc(/C=C/c2c[nH]c3ccc(F)cc23)cc1	HCMV antiviral -96.7, FMDV antiviral inconclusive (no result: VACV Venus inh, LASV entry inh, MARV entry inh, Vaccinia mCherry)
O=C(NCCCN1CCN(c2ccccc2)CC1)c1nnc(Cc2ccc(F)cc2)o1	none (no result: MARV entry inh)
Cc1nn(-c2nc3ccccc3[nH]2)c(=O)c2ccccc12	HCMV antiviral -90.5, FMDV antiviral 0.794µM, LASV entry inh inconclusive, MARV entry inh inconclusive
O=C(Nc1ccccc1)c1nnsc1S(=O)c1ccc(Cl)cc1 (configuration not stated)	VACV Venus inh inconclusive, HCMV antiviral -104, LASV entry inh inconclusive, MARV entry inh inconclusive (no result: Vaccinia mCherry)
O=C(c1noc2c1CCCC2)N1CCc2c([nH]c3ccccc23)C1c1ccccn1 (configuration not stated)	HCMV antiviral -62, MARV entry inh inconclusive
O=C(Cc1ccccc1)N1CCN=C1SCc1ccc([N+](=O)[O-])cc1	FMDV antiviral inconclusive
COC(=O)c1cc2oc(C)cc2n1CC(=O)Nc1cc(Cl)ccc1OC	MARV entry inh inconclusive (no result: LASV entry inh)
CC1(C)N=C(N)N=C(N)N1c1ccc(OCCCOc2ccccc2)c(Cl)c1	VACV Venus inh inconclusive, HCMV antiviral -100.2, FMDV antiviral inconclusive, Vaccinia mCherry inconclusive (no result: LASV entry inh, MARV entry inh)
CCCCNC(=O)C1=C(N)C(C(=O)Nc2ccc(C)c(S(=O)(=O)N3CCCCC3)c2)SC1=Nc1ccc(C)cc1C (configuration not stated)	MARV entry inh 12.6µM
COc1ccc(CCNC(=O)c2cnn(-c3ccc(F)cc3)c2C2CCN(C(=O)OC(C)(C)C)CC2)c(OC)c1	LASV entry inh inconclusive (no result: MARV entry inh)
O=C(NNC(=O)c1ccccc1O)c1ccc(-c2ccc([N+](=O)[O-])cc2)o1	VACV Venus inh inconclusive, HCMV antiviral inconclusive, LASV entry inh inconclusive, Vaccinia mCherry 10µM
COc1ccccc1CN1CC[C@@]2(CCCN(S(=O)(=O)c3ccccc3)C2)C1	none (no result: VACV Venus inh, HCMV antiviral, LASV entry inh, MARV entry inh, Vaccinia mCherry)
CC(C)C[C@H]1CNC(=S)N1CC1CCCN1C[C@H](CC(C)C)N1C[C@H](Cc2ccc(O)cc2)N(CC2CCCCC2)C1=S (some centres not stated)	VACV Venus inh inconclusive, HCMV antiviral -98, Vaccinia mCherry inconclusive (no result: LASV entry inh, MARV entry inh)
CCOC(=O)[C@@H]1[C@H]2COc3cc(OC)ccc3[C@@H]2N2C(=O)N(c3ccc(C(F)(F)F)cc3)C(=O)[C@@]12C	none (no result: LASV entry inh, MARV entry inh)
CCN1/C(=C/C(C)=C/c2sc3ccccc3[n+]2CC)Sc2ccccc21	HCMV antiviral -100, FMDV antiviral 10µM, LASV entry inh 1.1µM, MARV entry inh 1.6µM
CC(=O)c1sc(N/N=C/c2cccc(O)c2)nc1C	none (no result: LASV entry inh, MARV entry inh)
Cn1nnnc1SCCNCc1ccccc1OCc1ccc(Cl)cc1Cl	FMDV antiviral inconclusive
O=C(Nc1cccc2ccccc12)c1cnsn1	HCMV antiviral -64 (no result: VACV Venus inh, LASV entry inh, MARV entry inh, Vaccinia mCherry)
CC(C)c1nn2c(=O)cc(COC(=O)c3ccccc3NC(=O)c3cccs3)nc2s1	none (no result: MARV entry inh)
CCCCC(=O)NCCNc1nc2c(c(=O)n(C)c(=O)n2C)n1Cc1ccc(F)cc1	VACV Venus inh inconclusive, LASV entry inh 9.2µM, MARV entry inh inconclusive
CSC1=NC(C)(C)C=C(/C=C/c2ccc(Cl)cc2Cl)N1	HCMV antiviral -87, FMDV antiviral inconclusive, MARV entry inh inconclusive
Cc1ccc(C(=O)c2sc(Nc3ccccc3)c(S(=O)(=O)c3ccccc3)c2N)c(C)c1	LASV entry inh inconclusive, Vaccinia mCherry inconclusive (no result: MARV entry inh)
COc1cccc(NC(=O)CN2C(=O)C(c3ccc(C)cc3)=NC23CCCCCC3)c1	HCMV antiviral inconclusive, FMDV antiviral inconclusive
COC(=O)C1=C(C)N(CC2CC2)C(=NCCc2cccnc2)NC1c1ccccc1 (configuration not stated)	none (no result: VACV Venus inh, HCMV antiviral, FMDV antiviral, Vaccinia mCherry)
CC1=NNC(=O)/C1=C\c1cn(-c2ccccc2)nc1-c1ccc(F)cc1	VACV Venus inh 10µM, FMDV antiviral 11µM, LASV entry inh inconclusive, MARV entry inh 8.9µM, Vaccinia mCherry 10µM (no result: HCMV antiviral)
O=C(NCCC1=CCCCC1)c1cc(S(=O)(=O)N2CCOCC2)c(Cl)cc1Cl	none
Cc1cc([N+](=O)[O-])nn1Cc1ccc(C(=O)N/N=C/c2ccc(O)cc2O)cc1	VACV Venus inh inconclusive, HCMV antiviral inconclusive, LASV entry inh 3.55µM, MARV entry inh 7.31µM, Vaccinia mCherry inconclusive
CCN1CCN(C(=O)c2ccc3c(c2)N(Cc2ccccc2)C(=O)c2ccccc2S3(=O)=O)CC1	none
CCOC(=O)C1CCN(C(=O)Cn2ncc3c4ccccc4n(Cc4ccccc4F)c3c2=O)CC1	none
COc1ccc(/C=C/C(=O)Nc2ccccc2C(F)(F)F)cc1OC	LASV entry inh inconclusive
Clc1nc(-c2ccccn2)nc2scc(-c3ccccc3)c12	HCMV antiviral -66, FMDV antiviral inconclusive, LASV entry inh inconclusive, MARV entry inh inconclusive
COc1ccc(CC(=O)NNc2ncnc3c2cnn3-c2ccc(C)cc2)cc1	none
Cc1ccc(OCCCCN2CCCCC2)c(C)c1	none (no result: VACV Venus inh, LASV entry inh, MARV entry inh, Vaccinia mCherry)
COc1ccc(-c2nc(Cc3ccc(Cl)cc3)no2)cc1OC	HCMV antiviral -74, LASV entry inh 4µM (no result: Vaccinia mCherry)
N#Cc1ccc(S(=O)(=O)NC2CCN(Cc3ccccc3)CC2)cc1	none
O=C(Nc1cc(C(=O)NC2CCOCC2)c2c(c1)ncn2C1CCCC1)c1ccccc1	none (no result: HCMV antiviral, LASV entry inh, MARV entry inh)
C[C@@H]1CCCCO[C@@H](CN(C)CC2CCCCC2)[C@@H](C)CN([C@H](C)CO)C(=O)c2cc(NS(=O)(=O)c3ccc(Cl)cc3)ccc2O1	VACV Venus inh 10µM, HCMV antiviral -101.6, Vaccinia mCherry inconclusive (no result: LASV entry inh, MARV entry inh)
Nc1c(N(Cc2ccccc2)C(=O)COc2cccc(Cl)c2)c(=O)[nH]c(=O)n1Cc1ccccc1	HCMV antiviral -78.4, FMDV antiviral inconclusive
O=C(Nc1ccc(S(=O)(=O)N2CCCCC2)cc1)c1ccc(CN2CCc3ccccc3C2)cc1	VACV Venus inh inconclusive, HCMV antiviral -73.8, FMDV antiviral inconclusive, LASV entry inh inconclusive, MARV entry inh inconclusive (no result: Vaccinia mCherry)
Cc1oc(-c2ccccc2NC(=O)c2ccccc2)nc1CNC(=O)c1cccc(-n2cccn2)c1	none (no result: HCMV antiviral, LASV entry inh, MARV entry inh)
COc1ccccc1N1CCN(Cc2cc(C)c(C)cc2O)CC1	FMDV antiviral inconclusive, MARV entry inh inconclusive
CCn1cc(CNC(=O)c2cc(COc3ccc(F)cc3Cl)on2)cn1	HCMV antiviral inconclusive, LASV entry inh inconclusive, MARV entry inh 15µM
COc1cc(/C=N\Nc2ccc([N+](=O)[O-])cc2)ccc1OCC(=O)Nc1ccc(C)c(C)c1	HCMV antiviral -71.6 (no result: Vaccinia mCherry)
C[C@H](NC(=O)c1nc[nH]c1C(=O)NCc1ccc(CNC(=O)OC(C)(C)C)cc1)c1ccccc1	VACV Venus inh inconclusive, FMDV antiviral 32µM, Vaccinia mCherry inconclusive (no result: LASV entry inh, MARV entry inh)
COC(=O)C1=C(C(=O)OC)[C@@H]2N(C)c3ccccc3[C@@]23CCC(=O)N(Cc2cc(OC)c(OC)c(OC)c2)C3=N1	none (no result: VACV Venus inh, HCMV antiviral, FMDV antiviral, LASV entry inh, Vaccinia mCherry)
COc1ccc(CC(=O)NCc2ccc3c(c2)CCN3C(=O)c2cccc(C)c2)cc1	FMDV antiviral inconclusive, LASV entry inh inconclusive (no result: MARV entry inh)
CCOC(=O)c1cnc2c(Cl)cc(Cl)cc2c1Nc1ccccc1OC	none
